In the library only some 19% were active in any assay of this set; here they are far more common.
KB-V1 cytotox: qHTS assay for MDR1-selective chemotherapeutics: Primary screen using the drug-selected MDR subline cells KB-V1; hit rate 3.4% among 400,000; Potency, µM (doses to about 46.1 µM), actives largely listed as cytotoxic; KB-V1 MDR cells viability, CellTiter-Glo, 72 h; also: nearly all actives have a fitted effect of over 60% in size
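KB-V1 MDR subline cells in DMEM (phenol-red free, 10% FBS) exposed to compounds in qHTS concentration series for 72 h at 37 degrees C. Viability read by CellTiter-Glo luminescence; concentration-effect curves fitted after normalization and correction.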
HT1080 IDH1KD tx: qHTS for induction of synthetic lethality in tumor cells producing 2HG: qHTS for the HT-1080-IDH1KD cell line; Potency, µM (top dose mostly 46.1 µM), for inactives: at the top dose activity, negative = toxicity, actives largely listed as cytotoxic; hit rate 2% among 360,000; HT-1080 IDH1 knockdown viability, ATP luminescence, 48 h; AID 686971, 2013;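 also: 0% = DMSO wells and -100% = cell-free medium wells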
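In this qHTS, HT-1080 cells depleted of IDH1 are exposed for 48 h at 37 °C to compound titrations. Toxicity is scored from CellTiter-Glo luminescence, with DMSO as full viability and medium alone as none.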
TDP1 cell noCPT: qHTS for Inhibitors of human tyrosyl-DNA phosphodiesterase 1 (TDP1): qHTS in cells in absence of CPT; DT40 Tdp1-/- hTDP1 cells, no CPT, ATP luminescence, 48 h; Potency, µM (doses to about 46.2 µM), for inactives: at the top dose activity change, negative = growth inhibition, hits mostly inhibitors; hit rate 15% among 420,000; AID 686978, 2013; also: nearly all actives have a fitted effect of over 55% in size
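Luminescent ATP content (CellTiter-Glo) served as the growth readout. Knockout chicken DT40 cells expressing human TDP1 were exposed to compounds without camptothecin for a minimum 48 hr at 37 °C.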
DT40 TDP1 CPT: qHTS for Inhibitors of human tyrosyl-DNA phosphodiesterase 1 (TDP1): qHTS in cells in presence of CPT | chicken DT40 Tdp1-/-;hTDP1 cells + 20 nM CPT, ATP luminescence, 48 h | Potency, µM (titrated, usually from 46.2 µM), without a hit: at the top dose activity change, negative = growth inhibition, actives largely listed as inhibitors | hit rate 12% among 420,000 | AID 686979, 2013; also: nearly all actives have a fitted effect of over 55% in size
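Chicken DT40 Tdp1-/- cells complemented with human TDP1, 400 cells/well, exposed to compounds plus 20 nM camptothecin for at least 48 h at 37 C; viability read as ATP content by CellTiter-Glo luminescence.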
HT1080NT lethal: qHTS for induction of synthetic lethality in tumor cells producing 2HG: qHTS for the HT-1080-NT fibrosarcoma cell line | HT-1080-NT fibrosarcoma viability, CellTiter-Glo ATP luminescence, 48 h | Potency, µM (top dose mostly 46.1 µM), for inactives: top-dose activity, negative = less viability, usual class: cytotoxic | hit rate 1.6% among 360,000 | AID 686970, 2013;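 also: NT is the 2HG producing partner of a matched IDH1 knockdown line; 0% = DMSO-treated cells and -100% = media-only wells without cells; nearly all actives have a fitted effect of over 55% in size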
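Viability of the 2HG-overproducing fibrosarcoma line after 48 hours of compound exposure at 37 degrees C was determined by luminescence with CellTiter-Glo, and concentration-effect curves were then fitted and categorized.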
KB-3-1 cytotox: qHTS assay for MDR1-selective chemotherapeutics: Primary screen using the parental adenocarcinoma cell KB-3-1; KB-3-1 viability, CellTiter-Glo ATP luminescence, 72 h; Potency, µM (doses to about 46.1 µM), most hits filed as cytotoxic; hit rate 1.4% among 400,000; also: nearly all actives have a fitted effect of over 60% in size
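Using CellTiter-Glo luminescence, growth of non-resistant KB-3-1 adenocarcinoma cells is assessed 72 h after pin-tool compound addition at 37 °C. Normalized responses across the concentration series yield fitted curves.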
Starred values were filed as active, the others as inactive; i = inactive; ? = inconclusive; . = no result shown. Calls follow the shape of the dose curve; as a rule, active = well fitted curve in the direction sought with a large enough effect; inconclusive = small, poorly fitted or top-dose-only effect, or another doubt; inactive = no such curve, though single readings can be large; an effect the other way counts as inactive or inconclusive. Unless noted, % is scaled to controls: 0 for no effect and ±100 for the full control effect; potency is read from the fitted curve at half-maximal effect.

SMILES	KB-V1 cytotox	HT1080 IDH1KD tx	TDP1 cell noCPT	DT40 TDP1 CPT	HT1080NT lethal	KB-3-1 cytotox
CCOc1ccccc1CNCCCSc1nnnn1C	i	.	-15.4%	-1.0%	.	i
CCCCCCCCCCCC[n+]1ccc2ccccc2c1	.	.	0.335µM*	0.531µM*	.	.
COc1ccc(-c2noc(CCC(=O)Nc3cccc(C)c3C)n2)cc1OC	i	.	?	?	.	i
COc1ccc(OCC(=O)Nc2ccc(-c3nc4cc(C)cc(C)c4o3)cc2)cc1	i	.	-21.7%	-21.7%	.	i
COC(=O)[C@@]12CCCCN1[C@H](c1ccc(-c3ccc(F)cc3)cc1)[C@H]1C(=O)N(C)C(=O)[C@H]12	?	3.2%	23.1µM*	?	11.1%	?
COc1ccccc1CNS(=O)(=O)c1ccc(-c2cc(C(F)(F)F)on2)s1	.	.	20.6µM*	23.1µM*	.	.
Cc1ccc(-c2nc3ccc(Br)cn3c2Cc2ccsc2)cc1	i	?	23.1µM*	14.6µM*	-6.4%	?
COc1ccc2c(c1)CCc1c(C(=O)N3CCCCCC3)noc1-2	14.6µM*	-0.9%	-27.2%	-8.1%	-1.6%	i
CC(O)(c1ccccc1)c1nc(-c2ccc3c(c2)OCO3)cs1 (configuration not stated)	i	?	-17.7%	-13.5%	?	?
OCCN(CCO)c1cc2c3ccccc3ccc2c2ccccc12	i	?	16.4µM*	?	?	i
N#Cc1cc2c(nc1SCc1ccncc1)CCC2	i	?	?	18.4µM*	?	i
COc1cc(/C=C/c2nc3ccccc3c(=O)[nH]2)ccc1OC(F)F	i	-2.6%	-2.8%	-6.6%	5.7%	i
CC(C)Oc1cc(NC(=O)CSCC(=O)Nc2cccc(C(F)(F)F)c2)c(Cl)cc1Cl	13µM*	?	-21.9%	-27.4%	-20.0%	i
O=C(NCCCN1CCN(c2ccccc2F)CC1)c1nnc(Cc2ccc(Cl)cc2Cl)o1	.	.	14.6µM*	20.6µM*	.	.
COc1ccccc1-c1nnc(SC(C(=O)c2c[nH]c3ccccc23)c2ccccc2)n1C (configuration not stated)	?	?	16.4µM*	20.6µM*	?	?
CCOC(=O)c1cnc2nc(NCc3cccc(Br)c3)[nH]n2c1=O	i	.	-3.7%	-5.3%	.	i
CCOC(=O)c1cnc2cc(-c3ccc(C)cc3)nn2c1-c1ccccc1	i	8.5%	?	?	11.8%	i
CCc1noc(C)c1C(=O)OCC(=O)c1ccc(NC(C)=O)cc1F	i	-3.0%	20.6µM*	?	-1.2%	i
COc1ccccc1/C=C/C(=O)c1ccccc1	i	-21.9%	13µM*	?	-18.3%	i
CC1CCC(NC(=O)CCNC(=O)c2ccccc2)CC1 (configuration not stated)	i	-1.0%	2.1%	1.2%	-4.2%	i
COCCC(=O)N1CCC(Oc2ccc(C(=O)NC3CCOC(C)(C)C3)cc2)CC1 (configuration not stated)	i	7.3%	-21.6%	-2.6%	5.1%	i
C[C@@H]1CN([C@H](C)CO)C(=O)c2c(c3ccccc3n2C)-c2ccccc2CO[C@H]1CN(C)Cc1ccc(C(F)(F)F)cc1	i	18.4µM*	20.6µM*	?	?	?
Cc1noc(C)c1COc1ccc(C(=O)N2CCN(S(=O)(=O)c3ccc(F)cc3)CC2)cc1	8.2µM*	-6.3%	0.4%	?	-7.0%	i
CC1CCN(S(=O)(=O)c2ccc(NC(=O)Cn3nnc(-c4ccccc4)n3)cc2)CC1	14.6µM*	?	?	?	?	?
O=C(Cc1ccccc1)Nc1nc2ccc(Cl)cc2c2nc(-c3ccco3)nn12	.	.	-27.3%	-4.8%	.	.
SMILES	KB-V1 cytotox	HT1080 IDH1KD tx	TDP1 cell noCPT	DT40 TDP1 CPT	HT1080NT lethal	KB-3-1 cytotox
Cc1cccc(N(C)C(=O)C2CCN(S(=O)(=O)c3cccc4nonc34)CC2)c1	i	.	?	?	.	i
Cc1ccc(S(=O)(=O)N2CCCc3cc(NS(=O)(=O)c4ccc(F)cc4)ccc32)cc1	i	.	18.4µM*	?	.	i
C[C@@H]1CN([C@@H](C)CO)C(=O)c2cc(Br)cnc2O[C@H]1CN(C)C(=O)c1ccncc1	i	8.3%	3.3%	2.9%	-0.3%	i
COc1ccc(CNc2cc(-c3ccc(OC)cc3)nc3nncn23)cc1	i	.	16.4µM*	?	.	i
CN(CC(=O)Nc1ccc(F)c(F)c1F)C(=O)C1CSC2(C)CCC(=O)N12 (configuration not stated)	i	5.7%	-0.4%	-22.0%	-1.3%	i
Cc1ccc(NC(=O)c2ccc3ccccc3n2)cc1S(=O)(=O)N1CCOCC1	?	-19.9%	14.6µM*	?	-18.3%	i
Cc1cnc(CNc2cc(-c3cccc(C#N)c3)ncn2)cn1	.	.	-11.1%	-10.3%	.	.
Cc1cccc(-c2nn3c(=O)cc(CN4CCN(C(=O)c5ccccc5Br)CC4)nc3s2)c1	i	.	-15.8%	-13.7%	.	i
COc1cc(C[C@H](C)[C@H](C)Cc2ccc3c(c2)OCO3)ccc1O	i	5.5%	?	?	0.5%	i
Cc1nc2c(OCc3ccc(F)cc3)cccn2c1N(C)C(=O)CCC1CCCC1	i	?	23.1µM*	?	?	i
CCCn1c(=O)[nH]c2nc(-c3ccc(S(=O)(=O)O)cc3)[nH]c2c1=O	.	.	-10.8%	-19.6%	.	.

Bioassay records: PubChem BioAssay, National Center for Advancing Translational Sciences (NCATS)
